# According to ChEMBL document CHEMBL3433997, “St. Jude Leishmania screening dataset” (2016):
# Columns and labels:
# Format in all cases: functional
# [1] = target: Solute carrier family 2, facilitated glucose transporter member 1 (Homo sapiens) (UniProt P11166); test: ST_JUDE_LEISH: Cytotoxicity at 2uM final concentration against transgenic Leishmania Mexicana promastigotes LmGLUT1 that are glucose transport deficient and complemented with the human glucose transporter GLUT1. Activity is measured by DNA content using SYBR green in vitro
# [2] = target: Hexose transporter 1 (Plasmodium falciparum) (UniProt O97467); test: ST_JUDE_LEISH: Cytotoxicity at 2uM final concentration against transgenic Leishmania Mexicana promastigotes LmPfHT that are glucose transport deficient and complemented with the Plasmodium falciparum hexose transporter. Activity is measured by DNA content using SYBR green in vitro
# [3] = target: Glucose transporter (Leishmania mexicana) (UniProt O61059); test: ST_JUDE_LEISH: Cytotoxicity at 2uM final concentration against transgenic Leishmania Mexicana promastigotes LmGT2 that are glucose transport deficient and complemented with the L. Mexicana glucose transporter 2. Activity is measured by DNA content using SYBR green in vitro
# Solute carrier family 2, facilitated glucose transporter member 1 (Homo sapiens), sequence (P11166 whole entry): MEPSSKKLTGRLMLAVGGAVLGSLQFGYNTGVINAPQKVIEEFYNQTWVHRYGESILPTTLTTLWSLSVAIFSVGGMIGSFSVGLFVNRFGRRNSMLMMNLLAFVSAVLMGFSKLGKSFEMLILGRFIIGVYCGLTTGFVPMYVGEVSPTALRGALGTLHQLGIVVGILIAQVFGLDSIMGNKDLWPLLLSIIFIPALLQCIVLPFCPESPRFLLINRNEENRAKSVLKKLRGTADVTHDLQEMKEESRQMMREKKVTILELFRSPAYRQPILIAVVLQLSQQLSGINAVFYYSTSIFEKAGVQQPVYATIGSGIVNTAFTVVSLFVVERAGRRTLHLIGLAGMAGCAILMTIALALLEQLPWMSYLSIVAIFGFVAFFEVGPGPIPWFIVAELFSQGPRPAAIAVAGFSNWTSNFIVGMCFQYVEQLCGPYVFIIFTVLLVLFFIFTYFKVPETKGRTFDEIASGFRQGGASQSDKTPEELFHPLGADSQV
SMILES,inhibition [1] [%],inhibition [2] [%],inhibition [3] [%]
O=S(=O)(NCCN1CCCC1)c1cccc(-c2ccc(CNCc3ccc(F)cc3)cc2)c1,7.08,3.37,4.19
CCN(CC)/C(=N/C(=N)Nc1ccc(C)cc1)NCCCCCCN/C(=N\C(=N)Nc1ccc(C)cc1)N(CC)CC,7.79,5.77,5.53
Oc1ccc(CCNCCCCNCCc2ccc(Cl)cc2)cc1O,-1.52,1.57,-2.55
COC(=O)c1cccc(CNCc2ccc(-c3ccc(-c4nc5ccccc5[nH]4)s3)cc2)c1,9.31,9.04,9.28
O=C(/C=C/c1ccc(Cl)c(Cl)c1)NCCCCCN1CCC(CCNC(=O)/C=C/c2ccc(Cl)c(Cl)c2)CC1,1.63,-0.93,0.87
N#Cc1cnc2cc(-c3cnc(CNCCN4CCOCC4)s3)ccc2c1Nc1ccc(Oc2ccccc2)cc1,1.96,3.38,1.64
Cc1cc(Nc2ccncc2)n2nc(C)c(-c3ccccc3Cl)c2n1,2.97,1.58,6.28
CC(=O)c1cccc(Nc2nc3ccc(OCc4cc(Cl)cc(Cl)c4)c(C#N)c3[nH]2)c1,3.61,2.38,2.87
Nc1ncc(-c2ccsc2)cc1-c1nc2ccccc2[nH]1,2.86,6.79,2.5
CC(C)COc1ccc(Cl)cc1Nc1nc(-c2nc3ccccc3[nH]2)cs1,2.76,1.35,1.01
CCN(CC)CCN(Cc1ccc(-c2ccc(C(F)(F)F)cc2)cc1)C(=O)Cn1c(CCc2cccc(F)c2F)nc(=O)c2cc(C)ccc21,5.28,9.2,7.16
CCOc1cc(C(=O)N[C@@H](Cc2ccccc2)[C@H](O)CNCc2cc(OC)cc(OC)c2)cc(N2CCCCS2(=O)=O)c1,0.3,-0.68,-1.52
O=C(Cn1c(SCc2cccc(F)c2F)cc(=O)c2ccccc21)N(CCc1c[nH]cn1)Cc1ccc(-c2ccc(C(F)(F)F)cc2)cc1,4.17,5.15,2.52
COc1ccc(NC(=O)[C@H](Cc2ccccc2)Nc2cc(C)nc(NCCc3ccccc3OC)n2)cc1,-0.03,-1.38,-0.97
Cc1cccc2nc(-c3ccc(-c4ccc(NC(=O)Nc5ccsc5)cc4)s3)[nH]c12,5.12,5.23,4.39
FC(F)(F)c1ccc2[nH]c(-c3ccc(-c4cccc(CNCCc5cccnc5)c4)s3)nc2c1,3.04,2.04,4.6
COc1ccc(-c2nc(NC(=O)Cc3ccc(OC)c(OC)c3)sc2C)cc1,1.75,3.07,1.83
COc1ccc2[nH]c(C)cc(=NN=Cc3ccccc3)c2c1,-2.87,0.32,-0.26
COc1cc(CNCCCNc2nc(=O)c3sccc3[nH]2)c2[nH]cc(Cl)c2c1,92.7,96.7,87.6
NC(=O)c1ccsc1NC(=O)CNC(c1ccc(F)cc1)c1cccs1 (centres undefined),2.48,2.01,2.8
NS(=O)(=O)c1cccc(Nc2nc(N[C@@H]3CCNC3)nc3cc[nH]c(=O)c23)c1,4.84,2.08,-3
CC1CCCCN1CCCNc1ncc2c(-c3ccc(NC(=O)Nc4cc(C(F)(F)F)ccc4F)c(F)c3)nn(C)c2n1 (centres undefined),1.38,-0.99,0.83
Cc1cnc(-c2ccc(NC(=O)N3CCc4cc5nccc(N6CCN7CCC[C@H]7C6)c5cc43)c3ccccc23)o1,3.29,3.79,4.04

SMILES,inhibition [1] [%],inhibition [2] [%],inhibition [3] [%]
O=C1OC(c2ccccc2)(c2ccccn2)CN1C1CCN(Cc2cccn2-c2ccc(Cl)cc2)CC1 (centres undefined),2.2,1.43,-0.08
CCn1ccc2c(N3CCCC3=O)cc(C(=O)N[C@@H](Cc3ccccc3)[C@H](O)CNCc3cccc(OC)c3)cc21,1.06,1.98,0.14
Fc1ccc2[nH]c(-c3cccc(-c4ccc(CNCc5ccccc5)cc4)c3)nc2c1,7.37,9.95,4.2
CC1CCC2(CC1)NC(N)=NC(=N)N2OCCCCCCCCO (centres undefined),6.99,4.43,2.52
Cc1cc(C)cc(Oc2c(C(F)(F)F)oc3c(CN4CC(C)OC(C)C4)c(O)ccc3c2=O)c1 (centres undefined),-0.42,-1.36,1.31
CC(C)Cn1ncc2c3c(N)nc(N)nc3ccc21,4.46,5.97,4.36
O=C1Nc2cccc3c2C1(CCCCN1CCC(c2c[nH]c4cc(C(F)(F)F)ccc24)CC1)CCC3 (centres undefined),3.89,1.75,0.54
O=C(Nc1ccc(Oc2ccccc2)cc1)N[C@@H](Cc1ccc(O)cc1)C(=O)NC1CCN(Cc2ccc(O)c([N+](=O)[O-])c2)C1 (some centres undefined),2.19,1.19,0.33
CC(=O)Nc1ncc(C(=O)Nc2cccc(-c3cccc(-c4nc5cc(F)ccc5[nH]4)c3)c2)s1,1.74,2.62,1.65
O=C(Cn1c(CCc2cccc(F)c2F)cc(=O)c2ccccc21)N(CCN1CCCC1)Cc1ccc(-c2ccc(C(F)(F)F)cc2)cc1,1.56,2.33,2.03
CS(=O)(=O)c1ccc(CCNCc2ccc(-c3ccc(CN(C(=O)C4CCCC4)C4CCN(Cc5ccccc5)CC4)cc3)nc2)cc1,0.69,0.71,-2.64
CCc1c(CCNCCCCCCNC(C)(C)Cc2ccc3c(c2CC)OCO3)ccc(OC)c1OC,10,10.7,6.49
O=C(NC1CCN(Cc2ccccc2)CC1)c1cc(C(=O)NC2CCN(Cc3ccccc3)CC2)cc(C(=O)NC2CCN(Cc3ccccc3)CC2)c1,5.09,4.78,4.94
CCCCN(CCCC)Cc1cc2ccccc2cc1O,3.46,4.13,-0.3
c1ccc(-n2cncn2)cc1,0.46,1.47,4.67
O=S(=O)(Nc1ccc(CCN2CCC(N3CCCCC3)CC2)cc1)c1ccc(Cl)cc1,1.32,2.6,2.94
N#Cc1ccc(N(CCNS(=O)(=O)c2cc(Br)c(Cl)s2)Cc2ccccc2C(F)(F)F)cc1C(F)(F)F,3.37,0.82,1.55
CC(C)CCNC(=O)c1cnc2c(O)cccc2c1Nc1cccc(NC(=O)c2ccc(F)cc2)c1,4.52,7.98,0.01
CN(C)CCNCc1ccc(-c2ccc(-c3nc4ccccc4[nH]3)s2)cc1,13.7,14.5,12.8
CCOC(=O)NOC(C(=O)O)c1ccccc1 (centres undefined),2.01,-0.31,0.52
CCNc1cc(C(=O)N[C@@H](Cc2ccccc2)[C@H](O)CNC(C)(C)Cc2cccc(Cl)c2)cc(N2CCCCS2(=O)=O)c1,5.21,1.94,6.82
COc1ccc2ncc(C#N)c(CCN3C4CCC3CC(NCc3ccc5c(n3)NC(=O)CS5)C4)c2c1 (centres undefined),4.35,4.33,1.45
N#CC1(c2ccccc2)CCN(c2nc(NCCCN3CCCC3=O)nc(N3CCCC4CCCCC43)n2)CC1 (centres undefined),2.11,2.3,-0.55

SMILES,inhibition [1] [%],inhibition [2] [%],inhibition [3] [%]
Cc1ccc2c(-c3ccc([N+](=O)[O-])o3)cc(C)nc2c1,54.3,46.4,7.05
Cc1[nH]c(C)c(-c2ccc(-c3ccccc3F)nc2)c(=O)c1Br,2.19,4.24,1.41
O=C(/C=C/c1ccc(Cl)c(Cl)c1)NCCCCCN1CCCN(C(=O)Nc2ccc(F)c(Cl)c2)CC1,1.23,1.72,3.64
CCC(NC(=O)c1ccccc1NC(=O)c1ccc(C)cc1)C(=O)OC (centres undefined),-0.5,0.91,0.97
NC(=O)COc1c(C2CCN(CCCCNC(=O)c3ccc(-c4ccc(Cl)cc4)c(O)c3)CC2)ccc2c1CCCC2,-0.69,2.57,2.53
O=C(NC1CCCCC1)N(Cc1ccc(-c2ccc(CNCc3ccc4c(c3)OCO4)cc2)cc1)C1CCN(Cc2ccccc2)CC1,2.03,1.63,1.56
CC1CCCN(C(=O)c2cc(-c3ccccn3)nc3c(Cl)cccc23)C1 (centres undefined),2.19,1.26,1.25
CCCN(CCC)C(=O)c1cc(C(=O)N[C@@H](Cc2ccccc2)[C@H](O)CNC(C)(C)c2cccc(OC)c2)cc(N2CCCCS2(=O)=O)c1,1.96,1.53,2.14
Cc1cccc2nc(-c3ccc(-c4ccc(NC(=O)c5cncn5C)cc4)s3)[nH]c12,11.3,9.8,7.26
Cc1cccc2[nH]c(-c3cc(-c4cn[nH]c4)cnc3N)nc12,2.56,2.36,2.33
COc1ccc2nccc([C@@H](O)CN3CCC(NC(=O)/C=C/c4ccc(Cl)c(C(F)(F)F)c4)CC3)c2c1,5,4.74,-1.23
Cc1cccc2nc(-c3cccc(-c4ccc(NC(=O)Nc5ccsc5)cc4)c3)[nH]c12,5,4.66,2.53
COc1ccc(Nc2nccc(N3CCC(NC(=O)Nc4cc(C)ccc4C)C3)n2)cc1 (centres undefined),10.3,7.52,9.76
CCCCC([C@@H](Cc1ccc2ccccc2c1)C(=O)N[C@H](C(=O)NC)C(C)(C)C)N(O)C=O (some centres undefined),0.96,-0.31,2.89
C=CCOc1ccc(C(=O)Nc2nonc2-c2ccc(OC)c(OC)c2)cc1,1,1.23,1.78
COc1ccc(CNC(=O)Nc2cc3cc(-c4ccc(CN5CCCC5)cc4)ccc3n3c(C)nnc23)cc1,2.37,0.34,0.89
O=C(NCCCCCN1CCC(c2c[nH]c3ccccc23)C1)Nc1ccc(Cl)c(Cl)c1 (centres undefined),3.7,3.21,2.22
COc1ccc(CNC(=O)NC2CCN(c3ccnc(Nc4ccc(F)cc4)n3)CC2)cc1,0.86,1.1,0.64
c1cc(CNc2ncc(-c3ccsc3)c(-c3nccs3)n2)ccn1,7.08,9.37,6.45
COc1ccc2nccc(N3CCC(CCNCc4cc5c(cn4)OCCO5)CC3)c2n1,-0.34,0.24,1.72
CC(C)(C)SCC(O)Cn1c2ccc(Br)cc2c2cc(Br)ccc21 (centres undefined),2.07,0.65,-0.28
CCc1ccc(C2CCN(CCCCNC(=O)c3ccc(NC(=O)c4ccc(Cl)cc4)cc3)CC2)c(OC)c1,9.49,2.21,1.66
